Hit rate of the full screen: of about 370,000 compounds, about 6,800 (1.8%) were called active.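 Rule for the calls: active = activation above a cutoff set at the mean of all screened compounds plus 3 SD (cut at about 10% in these data); inactive = the rest.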 The list comes from a sample in which actives are over-represented; it also holds similar structures and randomly drawn compounds.
Each molecule was assayed on Nuclear hormone receptor DAF-12 (Heterodera glycines), GAL4 fusion (assay: hgDAF-12 GAL4 fusion reporter activation – cell-based, luminescence, HEK293, UAS-luciferase, primary screen (AID 687014;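 note: 0% = DMSO wells and 100% = sodium butyrate wells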)). Conditions: HEK293 GAL4-hgDAF12 UAS-luciferase reporter, agonist luminescence; at 6.8 µM; hits give high values; normalized to butyrate control.

| Compound | activation |
| --- | --- |
| Cn1c(=NC(=O)c2ccco2)sc2cccc(F)c21 | 20.1% (active) |
| COc1ccc(CN2C(=O)N3Cc4cc(OC)ccc4C3CS2(=O)=O)cc1 (stereo unspecified) | -2.75% (inactive) |
| CC(=O)c1ccc(NC(=O)c2sc3nc4n(c(=O)c3c2C)CCCCC4)cc1 | 6.99% (inactive) |
| CCSc1ccccc1C(=O)NCc1ccc(OC)cc1 | -1.12% (inactive) |
| O=C(O)c1cccc(N=NN2CCCCCC2)c1 | 12.7% (active) |
| CCc1ccccc1NC(=O)CSc1nnc(-c2cccs2)o1 | 2.52% (inactive) |
| O=C(O)c1ccccc1CSc1nc2ccccc2s1 | 10.6% (active) |
| COc1ccc(NC(=O)Nc2ccc3nsnc3c2)cc1 | 15.7% (active) |
| O=C(NCCC1=CCCCC1)c1ccc(Cl)c([N+](=O)[O-])c1 | 4.8% (inactive) |
| O=C(O)Cn1cnc2c(NCc3ccccc3)ncnc21 | 1.82% (inactive) |
| Cc1sc(NC(=O)c2ccc3ncsc3c2)c(C(N)=O)c1C | 8.75% (inactive) |
| Cc1ccccc1CN1CCCCC(NC(=O)c2cccc(C#N)c2)C1=O (stereo unspecified) | -2.73% (inactive) |
| Cc1ccc(C)c(-n2nnnc2SCC(=O)c2c(N)n(C)c(=O)n(C)c2=O)c1 | -2.28% (inactive) |
| C/C(=C(\C#N)C(=O)NCCCN1CCOCC1)N(C)C | -0.63% (inactive) |
| O=C(c1ccco1)N1CCN=C1SCc1cccc(Cl)c1 | -5.1% (inactive) |
| CC(C)Cc1cc(C(=O)NCCc2ccccc2)no1 | 13% (active) |
| O=C(Nc1ccc2nc3n(c(=O)c2c1)CCCC3)c1ccc(Cl)nc1 | 1.23% (inactive) |
| COC1=C[C@H](C(=O)NCCNC(C)=O)[C@H](C)[C@@H](c2ccccc2)CC1=O | -1.27% (inactive) |
| CC(C)C(=O)Nc1cccc(C(=O)Nc2ccc3c(c2)OCO3)c1 | 14.9% (active) |
| C/C(=N\NC(=O)OC(C)(C)C)c1ccc[nH]1 | 13.9% (active) |
| CC1CCCN(c2cccc3c2S(=O)(=O)N(Cc2ccc(F)cc2)[C@@H](C)[C@H](c2ccccc2)O3)C1 (stereo partly specified) | 2.2% (inactive) |
| COc1ccccc1C(=O)N1O[C@]23C=C[C@]14C[C@@H](O)CC[C@]4(C)C2CC[C@]1(C)[C@@H]([C@H](C)/C=C/[C@H](C)C(C)C)CC[C@H]13 (stereo partly specified) | -1.48% (inactive) |
| CCCCCCCCN1C(=O)[C@@H](CC(=O)NCc2ccc(C)o2)C[C@@]2(C(=O)OC)C1=C[C@H](C(C)(C)C)O[C@@H]2C | -0.08% (inactive) |

| Compound | activation |
| --- | --- |
| C=C(C)C1CC23C(=O)C4(C(=O)c5ccccc5)C[C@@]5(C)CCC(CC2C1(C)C)(C4=O)C35OC (stereo partly specified) | -0.57% (inactive) |
| CC1CC(C)CN(CCCNC(=O)c2csc3c2CCCCC3)C1 (stereo unspecified) | 1.68% (inactive) |
| O=C(OCc1ccc(-c2ccccc2)cc1)c1cccc(O)c1 | 7.53% (inactive) |
| CCN(CC)C(=O)CC[C@@H]1CC[C@]2(CCCN(S(=O)(=O)C3CCCCC3)C2)O1 | 0.45% (inactive) |
| Cc1cccc(N2C(=O)SC(SC(=Nc3ccccc3)Nc3ccccc3)C2=O)c1 (stereo unspecified) | 12.4% (active) |
| COc1ccc(CCC(=O)OCC(=O)Nc2ccc(C)c(S(=O)(=O)N(C)C)c2)cc1 | -1.79% (inactive) |
| Cc1cc(OC(=O)c2ccccc2Cl)ccc1N1C(=O)CCC1=O | 1.41% (inactive) |
| COc1ccc(-n2c(COc3ccccc3)nnc2SCC(=O)Nc2ccc3c(c2)OCO3)cc1 | -2.9% (inactive) |
| CCN(CC)S(=O)(=O)c1ccc(NC(=O)CN(c2cccc(F)c2)S(C)(=O)=O)cc1 | -0.33% (inactive) |
| O=C(O)c1ccc2c(c1)C(=O)N(c1ccc(/C=C/C(=O)c3ccccc3)cc1)C2=O | 14.1% (active) |
| CC(C)C(=O)Nc1ccc2c(c1)oc1ccccc12 | 12.2% (active) |
| CCNC(=S)NCC | -0.86% (inactive) |
| N#Cc1ccc(N2Cc3ccccc3/C2=N/C(=O)Nc2ccc(Cl)cc2)cc1 | 2% (inactive) |
| CCOC(=O)Cn1c2c(n(-c3ccc(F)cc3)c1=O)C=C(c1ccccc1)[C@@H](C)C(C(=O)N(C)C1CCCCC1)=C2 | -2.75% (inactive) |
| COc1cccc(Cn2cc(COC(=O)Nc3ccc(F)cc3)nn2)c1 | -2.67% (inactive) |
| Cc1ccc(NC(=S)NNC(=O)CSc2nnc(SCc3ccccc3Cl)s2)cc1 | 2.13% (inactive) |
| N#Cc1c(-c2ccccc2)c(-c2ccccc2)n[nH]c1=O | 0.04% (inactive) |
| C=CCN1[C@H](CC(C)C)COc2cccc(N3CCCC3)c2S1(=O)=O | 1.57% (inactive) |
| CC(=O)N1C(C)c2ccccc2C(C)(C)CC12CCCCC2 (stereo unspecified) | -2.75% (inactive) |
| O=C(Nc1ccc(S(=O)(=O)N2CCCC2)cc1Cl)C1=COCCO1 | -1.4% (inactive) |
| COC(=O)C(C(=O)OC)c1ccccc1NS(=O)(=O)c1cccc2ccccc12 | -2.1% (inactive) |
| Cc1nc2nc(SCC(=O)Nc3cccc(F)c3)[nH]c2cc1Br | 0.38% (inactive) |
| O=C(CSC(=S)N1CCCCC1)c1c(F)cccc1F | 16.9% (active) |

| Compound | activation |
| --- | --- |
| Cc1ccc(NC(=S)Nc2ncccc2C)c(C)c1 | 11.8% (active) |
| CCC(=O)Nc1sc(C(=O)Nc2ccccc2)c(C)c1C(=O)OC | 13.4% (active) |
| Cc1ccc(-n2c(SCC(=O)Nc3cccc4ccccc34)nnc2-c2ccccn2)cc1 | -2.36% (inactive) |
| O=C1CCC2(CCC(c3ccc(Cl)cc3)CC2)N1CCO (stereo unspecified) | -4.23% (inactive) |
| COc1ccc(N(CC(=O)NC(C)(C)C)C(=O)c2ccco2)cc1 | 0.5% (inactive) |
| Nc1[nH]c(/C=C2/CCCCC2n2[nH]c(=O)n(-c3ccccc3)c2=O)c(Cc2ccccc2)[n+]1Cc1ccccc1 (stereo unspecified) | 0.06% (inactive) |
| COc1ccc(C(=O)COC(=O)CN2C(=O)C3CC=CCC3C2=O)c(OC)c1 (stereo unspecified) | -0.12% (inactive) |
| COc1ccc(S(=O)(=O)N[C@@H]2C=C[C@@H](CC(=O)N3CCc4ccccc4C3)O[C@@H]2CO)cc1 | -1.55% (inactive) |
| CS(=O)(=O)N1CCc2nc(-c3ccccc3)sc2C1 | 15.3% (active) |
| O=C(NCc1ccccc1)[C@@H]1CCCN1C(=O)[C@H]1CCCN1C(=O)c1cccc(Cl)c1 | 2.12% (inactive) |
| O=C1CC[C@@]23CCCN2C(=O)CCC[C@H]3[C@H]1Cc1ccccc1 | -4.37% (inactive) |
| C=CC[C@]12C[C@@]3(O[C@H](c4ccc(C(F)(F)F)cc4)N=C3C[C@H](c3ccc(OC)cc3)[C@H]1C)N(C1CCN(Cc3ccccc3)CC1)C2=O | 0.9% (inactive) |
| COc1cccc(C(=O)Nc2ccc3nc4n(c(=O)c3c2)CCCCC4)c1 | 4.15% (inactive) |
| O=C(OC12CCCN(C1)/C(=C/c1cccnc1)C2)C1CCCC1 (stereo unspecified) | -3.6% (inactive) |
| C=CCN1C(=O)[C@@H](CC(=O)N2CCN(C(=O)c3ccco3)CC2)[C@]2(C(=O)OC)CCCCC=C12 | 0.44% (inactive) |
| Cc1ccc(O)c(CCc2ccccc2)n1 | 1.33% (inactive) |
| O=C(c1cnn(-c2ccc(Cl)cc2)c1)c1ccccc1O | 18.6% (active) |
| CC(c1c[nH]c2ccccc12)c1c(-c2ccccc2)n(C)c2ccccc12 (stereo unspecified) | 0.36% (inactive) |
| CCOc1ccc(N(CC(=O)Nc2c(C)n(C)n(-c3ccccc3)c2=O)S(=O)(=O)c2ccc(Cl)s2)cc1 | 8.38% (inactive) |
| O=C(CSc1nc2sc3c(c2c(=O)n1-c1ccccc1)CCCC3)NN=Cc1ccc(OCc2ccccc2)cc1 | 4.38% (inactive) |
| COc1ccc(NCc2nnc(SCc3ccccc3)n2-c2ccc(OC)cc2)cc1 | 1.53% (inactive) |
| COc1cc(CN2CCNC(=O)C2CC(=O)NCCc2ncccc2C)cc(OC)c1 (stereo unspecified) | -1.06% (inactive) |
| COC(=O)C[C@@H]1CC[C@H]2[C@@H](COc3ccc(NS(=O)(=O)CC(F)(F)F)cc3C(=O)N2C)O1 | -0.04% (inactive) |

| Compound | activation |
| --- | --- |
| Cc1ccc(NNC(=O)c2cccs2)cc1Cl | 1.51% (inactive) |
| OCC[C@H]1C[C@@H](O)[C@H](O)[C@]2(OCCCc3ccccc32)O1 | -1.3% (inactive) |
| Cc1cc(C)c2nc(N3CCC(C(=O)NCCN4CCOCC4)CC3)sc2c1 | 1.84% (inactive) |
| CC(C)(C)n1nc(C2CC2)c(Br)c1NC(=O)c1ccccc1F | -1.55% (inactive) |
| CCCCCn1nnnc1-c1nc2cc3ccccc3cc2[nH]c1=O | 0.65% (inactive) |
| O=C(Nc1ccc2ccccc2c1[N+](=O)[O-])c1ccccc1 | 15.2% (active) |
| Cc1cccc(NC(=O)Nc2ccc3c(c2)OCO3)n1 | 14.2% (active) |
| O=C(Nc1ccc(F)cc1)c1cc2c(s1)CCCC2 | 10.8% (active) |
| COc1ccc(NC(=O)c2cc([N+](=O)[O-])ccc2NC(=O)CNC2CCCCC2C)c(OC)c1 (stereo unspecified) | 1.77% (inactive) |
| CC(C)(C)c1cnnn1-c1ccc([N+](=O)[O-])cc1 | -1.27% (inactive) |
| O=C(OCC(=O)N1CCOCC1)c1ccc2ccccc2c1 | 4.48% (inactive) |
| O=C(CNC(=O)c1ccccc1F)OCC(=O)c1c[nH]c2ccccc12 | 1.04% (inactive) |
| CCCN(C(=O)CSc1nnc(N)s1)c1c(N)n(Cc2ccccc2)c(=O)[nH]c1=O | -3.79% (inactive) |
| NC(=O)c1c(NC(=O)CSc2nnc(-c3ccco3)n2N)sc2c1CCCC2 | 0.59% (inactive) |
| CCN(CC)S(=O)(=O)c1cccc(NC(=O)c2ccc(S(=O)(=O)N3CCCC3)cc2)c1 | -4.53% (inactive) |
| O=S(=O)(c1ccccc1)N1CCC(c2nc3ccccc3o2)CC1 | -0.98% (inactive) |
| Cc1c(Cl)c([N+](=O)[O-])nn1Cc1ccc(C(=O)N/N=C\c2cc(Cl)ccc2O)o1 | 0.23% (inactive) |
| COC(=O)CSc1nnc(-c2cccnc2)o1 | 1.06% (inactive) |
| COc1cc(/C=N/O)ccc1OCc1ccc([N+](=O)[O-])cc1 | 19.8% (active) |
| O=C(Nc1ccccc1)O/N=C1/CCCc2occc21 | 1.6% (inactive) |
| COc1ccc(C2Nc3ccccc3C(=O)N2c2ccc(Cl)cc2)cc1Cn1cc([N+](=O)[O-])cn1 (stereo unspecified) | 15.2% (active) |
| O=C(NC1CCCCN(Cc2ccc(Cl)cc2)C1=O)c1ccc(Br)cc1 (stereo unspecified) | -3.05% (inactive) |
